From the supplement of paper PMC10037445
In all, about 2,900 compounds were measured (“NF-kB SEAP reporter activity, fold change vs agonist alone”: median about 0.99, highest 2% from about 2.6 on). The sample holds the highest values, similar compounds and a random draw of the others, so the mix is not that of the screen.

Experiments:
RAW-Dual [1] = test: NF-kB SEAP reporter activity, fold change vs agonist alone; higher = enhanced NF-kB activity
Outline: (§1)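 RAW-Dual macrophages (50,000 cells/well in DMEM, 384-well plates) received 50 nL of library stock by pin tool, then a PRR agonist 1 h later, and were kept at 37 °C, 5% CO2. After 20 hours, supernatant was read for IRF by QuantiLuc luminescence and for NF-κB by QuantiBlue absorbance at 620 nm. Reporter activity is fold change over agonist-alone wells. Cytotoxic wells had IncuCyte confluency below 70% of agonist controls in both mask sets.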

RAW-Dual [2] = test: NF-kB SEAP reporter activity, fold change vs agonist alone; cytotoxicity flag (confluency mask): not cytotoxic; higher = enhanced NF-kB activity
Outline: as §1

RAW-Dual [3] = test: NF-kB SEAP reporter activity, fold change vs agonist alone; cytotoxicity flag (confluency mask): cytotoxic (confluency <70% of control); higher = enhanced NF-kB activity
Outline: as §1

[4] = agonist: ODN 1826 (TLR9) 0.5 ug/mL
[5] = agonist: Pam2CSK4 (TLR2/6) 0.1 ug/mL
[6] = agonist: Pam3CSK4 (TLR2/1) 0.1 ug/mL
[7] = library stock concentration (final ~1000-fold dilution): 10 mM, cytotoxicity flag (confluency mask): not cytotoxic, agonist: Imiquimod (TLR7) […]
[8] = library stock concentration (final ~1000-fold dilution): 10 mM, cytotoxicity flag (confluency mask): not cytotoxic, agonist: MPLA (TLR4) […]
[9] = library stock concentration (final ~1000-fold dilution): 10 mM, cytotoxicity flag (confluency mask): cytotoxic (confluency <70% of control), agonist: Imiquimod (TLR7) […]
[10] = library stock concentration (final ~1000-fold dilution): 10 mM, cytotoxicity flag (confluency mask): cytotoxic (confluency <70% of control), agonist: MPLA (TLR4) […]

CN1CCN(CC(=O)N2c3ccccc3C(=O)Nc3cccnc32)CC1.Cl.Cl
NF-kB SEAP reporter activity (RAW-Dual [1]; library stock concentration (final ~1000-fold dilution): 10 mM water, cytotoxicity flag (confluency mask): not cytotoxic, agonist: Imiquimod (TLR7) […]): 0.949 | NF-kB SEAP reporter activity (RAW-Dual [1]; library stock concentration (final ~1000-fold dilution): 10 mM water, cytotoxicity flag (confluency mask): not cytotoxic, agonist: MPLA (TLR4) […]): 1.01

CN1CCN(CC(=O)N2c3ccccc3C(=O)Nc3cccnc32)CC1.Cl.Cl (library stock concentration (final ~1000-fold dilution): 10 mM water)
NF-kB SEAP reporter activity (RAW-Dual [2]; agonist: LPS (TLR4) 0.1 ug/mL): 1.25 | NF-kB SEAP reporter activity (RAW-Dual [2]; [4]): 1.15 | NF-kB SEAP reporter activity (RAW-Dual [2]; [5]): 1.16 | NF-kB SEAP reporter activity (RAW-Dual [2]; [6]): 1.06

Cl.O=S(=O)(c1cccc2c(I)cccc12)N1CCCNCC1
NF-kB SEAP reporter activity (RAW-Dual [1]; [7]): 0.797 | NF-kB SEAP reporter activity (RAW-Dual [1]; [8]): 1.12

Cl.O=S(=O)(c1cccc2c(I)cccc12)N1CCCNCC1 (library stock concentration (final ~1000-fold dilution): 10 mM)
NF-kB SEAP reporter activity (RAW-Dual [2]; agonist: LPS (TLR4) 0.1 ug/mL): 0.746 | NF-kB SEAP reporter activity (RAW-Dual [2]; [4]): 0.722 | NF-kB SEAP reporter activity (RAW-Dual [2]; [5]): 0.626 | NF-kB SEAP reporter activity (RAW-Dual [2]; [6]): 0.568

CONC(=O)Nc1ccc(-c2sc3c(c2CN(C)C)c(=O)n(-c2ccc(OC)nn2)c(=O)n3Cc2c(F)cccc2F)cc1 (library stock concentration (final ~1000-fold dilution): 10 mM)
NF-kB SEAP reporter activity (RAW-Dual [3]; agonist: LPS (TLR4) 0.1 ug/mL): 3.39 | NF-kB SEAP reporter activity (RAW-Dual [3]; [4]): 0.26 | NF-kB SEAP reporter activity (RAW-Dual [3]; [5]): 1.01 | NF-kB SEAP reporter activity (RAW-Dual [3]; [6]): 1.88

CONC(=O)Nc1ccc(-c2sc3c(c2CN(C)C)c(=O)n(-c2ccc(OC)nn2)c(=O)n3Cc2c(F)cccc2F)cc1
NF-kB SEAP reporter activity (RAW-Dual [1]; [9]): 2.02 | NF-kB SEAP reporter activity (RAW-Dual [1]; [10]): 2.5

CC(C)CCNC(=O)C(CC(C)C)NC(=O)C1OC1C(=O)O (stereo unspecified)
NF-kB SEAP reporter activity (RAW-Dual [1]; [7]): 0.94 | NF-kB SEAP reporter activity (RAW-Dual [1]; [8]): 1.17

CC(C)CCNC(=O)C(CC(C)C)NC(=O)C1OC1C(=O)O (stereo unspecified) (library stock concentration (final ~1000-fold dilution): 10 mM)
NF-kB SEAP reporter activity (RAW-Dual [2]; agonist: LPS (TLR4) 0.1 ug/mL): 1.03 | NF-kB SEAP reporter activity (RAW-Dual [2]; [4]): 1.02 | NF-kB SEAP reporter activity (RAW-Dual [2]; [5]): 1 | NF-kB SEAP reporter activity (RAW-Dual [2]; [6]): 1.19

Br.NC(=O)C(c1ccccc1)(c1ccccc1)C1CCN(CCc2ccc3c(c2)CCO3)C1 (stereo unspecified) (library stock concentration (final ~1000-fold dilution): 10 mM)
NF-kB SEAP reporter activity (RAW-Dual [2]; agonist: LPS (TLR4) 0.1 ug/mL): 0.967 | NF-kB SEAP reporter activity (RAW-Dual [2]; [4]): 0.467 | NF-kB SEAP reporter activity (RAW-Dual [2]; [5]): 0.82 | NF-kB SEAP reporter activity (RAW-Dual [2]; [6]): 0.919

Br.NC(=O)C(c1ccccc1)(c1ccccc1)C1CCN(CCc2ccc3c(c2)CCO3)C1 (stereo unspecified)
NF-kB SEAP reporter activity (RAW-Dual [1]; [7]): 1.02 | NF-kB SEAP reporter activity (RAW-Dual [1]; [8]): 0.984

C=C1CCC2C(C)(CO)C(O)CC[C@@]2(C)[C@@H]1C/C=C1/C(=O)OCC1O (stereo partly specified) (library stock concentration (final ~1000-fold dilution): 10 mM)
NF-kB SEAP reporter activity (RAW-Dual [2]; agonist: LPS (TLR4) 0.1 ug/mL): 0.32 | NF-kB SEAP reporter activity (RAW-Dual [2]; [4]): 0.206 | NF-kB SEAP reporter activity (RAW-Dual [2]; [5]): 0.0769 | NF-kB SEAP reporter activity (RAW-Dual [2]; [6]): 0.161

C=C1CCC2C(C)(CO)C(O)CC[C@@]2(C)[C@@H]1C/C=C1/C(=O)OCC1O (stereo partly specified)
NF-kB SEAP reporter activity (RAW-Dual [1]; [7]): 0.287 | NF-kB SEAP reporter activity (RAW-Dual [1]; [8]): 0.305

CC(C)(C)OC(=O)NC1CCCCC/C=C\C2CC2(C(=O)NS(=O)(=O)C2CC2)NC(=O)C2CC(OC(=O)N3Cc4cccc(F)c4C3)CN2C1=O (stereo unspecified)
NF-kB SEAP reporter activity (RAW-Dual [1]; [7]): 0.902 | NF-kB SEAP reporter activity (RAW-Dual [1]; [8]): 1.01

Cc1cnc(C(=O)NC2CCCCC/C=C\C3CC3(C(=O)NS(=O)(=O)C3CC3)NC(=O)C3CC(Oc4nc5ccccc5c5ccccc45)CN3C2=O)cn1 (stereo unspecified)
NF-kB SEAP reporter activity (RAW-Dual [1]; [8]): 0.899

COc1ccc2c(OC3CC4C(=O)NC5(C(=O)NS(=O)(=O)C6CC6)CC5/C=C\CCCCN(C)C(=O)C4C3)cc(-c3nc(C(C)C)cs3)nc2c1C (stereo unspecified) (library stock concentration (final ~1000-fold dilution): 10 mM)
NF-kB SEAP reporter activity (RAW-Dual [2]; agonist: LPS (TLR4) 0.1 ug/mL): 3.16 | NF-kB SEAP reporter activity (RAW-Dual [2]; [4]): 0.926 | NF-kB SEAP reporter activity (RAW-Dual [2]; [5]): 0.842 | NF-kB SEAP reporter activity (RAW-Dual [2]; [6]): 0.952

Cc1cnc(C(=O)NC2CCCCC/C=C\C3CC3(C(=O)NS(=O)(=O)C3CC3)NC(=O)C3CC(Oc4nc5ccccc5c5ccccc45)CN3C2=O)cn1 (stereo unspecified) (library stock concentration (final ~1000-fold dilution): 10 mM)
NF-kB SEAP reporter activity (RAW-Dual [2]; agonist: LPS (TLR4) 0.1 ug/mL): 0.973 | NF-kB SEAP reporter activity (RAW-Dual [2]; [4]): 1.05 | NF-kB SEAP reporter activity (RAW-Dual [2]; [5]): 0.744 | NF-kB SEAP reporter activity (RAW-Dual [2]; [6]): 0.617

COc1ccc2c(OC3CC4C(=O)NC5(C(=O)NS(=O)(=O)C6CC6)CC5/C=C\CCCCN(C)C(=O)C4C3)cc(-c3nc(C(C)C)cs3)nc2c1C (stereo unspecified)
NF-kB SEAP reporter activity (RAW-Dual [1]; [8]): 1.03

CC(C)(C)OC(=O)NC1CCCCC/C=C\C2CC2(C(=O)NS(=O)(=O)C2CC2)NC(=O)C2CC(OC(=O)N3Cc4cccc(F)c4C3)CN2C1=O (stereo unspecified) (library stock concentration (final ~1000-fold dilution): 10 mM)
NF-kB SEAP reporter activity (RAW-Dual [2]; agonist: LPS (TLR4) 0.1 ug/mL): 1.01 | NF-kB SEAP reporter activity (RAW-Dual [2]; [4]): 0.995 | NF-kB SEAP reporter activity (RAW-Dual [2]; [5]): 0.808 | NF-kB SEAP reporter activity (RAW-Dual [2]; [6]): 1.03

Cl.NCc1c[nH]c(=S)n1C1CCc2c(F)cc(F)cc2C1 (stereo unspecified) (library stock concentration (final ~1000-fold dilution): 10 mM)
NF-kB SEAP reporter activity (RAW-Dual [2]; agonist: LPS (TLR4) 0.1 ug/mL): 0.779 | NF-kB SEAP reporter activity (RAW-Dual [2]; [4]): 0.895 | NF-kB SEAP reporter activity (RAW-Dual [2]; [5]): 0.82 | NF-kB SEAP reporter activity (RAW-Dual [2]; [6]): 0.904

Cl.NCc1c[nH]c(=S)n1C1CCc2c(F)cc(F)cc2C1 (stereo unspecified)
NF-kB SEAP reporter activity (RAW-Dual [1]; [7]): 1.12 | NF-kB SEAP reporter activity (RAW-Dual [1]; [8]): 0.889

COc1cc(NS(C)(=O)=O)ccc1Nc1c2ccccc2nc2ccccc12.Cl
NF-kB SEAP reporter activity (RAW-Dual [1]; [9]): 2.58 | NF-kB SEAP reporter activity (RAW-Dual [1]; [10]): 2.51

COC(=O)c1sccc1S(=O)(=O)Nc1ccc(Nc2ccccc2)cc1OC
NF-kB SEAP reporter activity (RAW-Dual [1]; [7]): 1.07 | NF-kB SEAP reporter activity (RAW-Dual [1]; [8]): 1.11

COc1cc(NS(C)(=O)=O)ccc1Nc1c2ccccc2nc2ccccc12.Cl (library stock concentration (final ~1000-fold dilution): 10 mM)
NF-kB SEAP reporter activity (RAW-Dual [3]; agonist: LPS (TLR4) 0.1 ug/mL): 2.6 | NF-kB SEAP reporter activity (RAW-Dual [3]; [4]): 0.68 | NF-kB SEAP reporter activity (RAW-Dual [3]; [5]): 1.05 | NF-kB SEAP reporter activity (RAW-Dual [3]; [6]): 0.776
